Inconclusive results are not listed. Activity calls are given as the source filed them. How the source made its calls, unless noted: active means hit-call score of the fitted dose curve at least 0.9, where 1 is the maximum; inconclusive means response in the unintended direction; inactive means score below 0.9.
Legend:
[1] = read-out: ABC Transporter (ABCB11), ABCB11 (gene 8647); experiment: CLD_ABCB11_6hr: CellzDirect (CLD) Gene Expression Assay for ABC Transporter (ABCB11) at 6 hours (AID 2283675);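 further: hits raise ABCB11 mRNA level so AC50 marks induction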
Procedure, shortened: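 Human primary hepatocytes (two donor preparations) given fresh chemical daily at multiple concentrations, vehicle 0.2% DMSO. ABCB11 mRNA induction measured 6 h after dosing by qNPA chemiluminescence versus DMSO; cytotoxicity annotated from morphology.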

[2] = read-out: Cytochrome P450 2C19 (Homo sapiens) (UniProt P33261); experiment: CLD_CYP2C19_6hr: CellzDirect (CLD) Gene Expression Assay for xenobiotic metabolism (CYP2C19) at 6 hours (AID 2283678)
Procedure, shortened: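 Primary human hepatocytes from two donor preparations were dosed daily, with 0.2% DMSO as vehicle, and harvested 6 h after dosing. CYP2C19 mRNA induction was measured by qNPA chemiluminescence and fitted as gain of signal against DMSO.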

[3] = CCTE_Padilla_ZF_144hpf_TERATOSCORE: (Legacy) CCTE's 144 Hour Post-fertilization zebrafish Assay Teratoscore, Padilla Lab (AID 2283679; active means hit-call score of the fitted dose curve at least 0.9, where 1 is the maximum; inactive means score below 0.9;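 on AC50: zebrafish embryos with chorions exposed by immersion from 6-8 hpf to 5 dpf with daily renewal; teratogenicity score from eye scoring of death hatching and malformations at 144 hpf; higher score means more developmental defects relative to DMSO baseline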)
Procedure, shortened: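 Larvae scored by eye at 144 hpf for death, hatching and malformations after a day in clean Hanks'. Before that, daily-renewed exposure at 80 uM (0.4% DMSO, 26C) from roughly 6-8 hpf through 5 dpf, 4 embryos per chemical.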

[4] = read-out: Glyceraldehyde-3-phosphate dehydrogenase (Homo sapiens) (UniProt P04406); experiment: CLD_GAPDH_6hr: CellzDirect (CLD) Gene Expression Assay for Baseline Control (Glyceraldehyde 3-phosphate dehydrogenase) at 6 hours (AID 2283681);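 further: active means increased signal relative to DMSO vehicle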
Procedure, shortened: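 Primary human hepatocytes from two donor preparations, dosed at multiple concentrations with 0.2% DMSO vehicle; GAPDH mRNA measured 6 h after dosing by chemiluminescent quantitative nuclease protection assay (qNPA) on denatured lysates. Serves as background control; cytotoxicity annotated by morphology.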

[5] = read-out: HMG-CoA synthase (HMGCS2), HMGCS2 (gene 3158); experiment: CLD_HMGCS2_6hr: CellzDirect (CLD) Gene Expression Assay for HMG-CoA synthase (HMGCS2) at 6 hours (AID 2283682);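 further: actives raise HMGCS2 transcript above the 0.2% DMSO vehicle baseline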
Procedure, shortened: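 Primary human hepatocytes dosed daily with fresh chemical, 0.2% DMSO vehicle; HMGCS2 mRNA measured at 6 h by qNPA chemiluminescence. Gain of signal fitted against DMSO; cytotoxicity flagged from phase-contrast morphology.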

[6] = read-out: xenobiotic metabolism (CYP1A2), CYP1A2 (gene 1544); experiment: CLD_CYP1A2_24hr: CellzDirect (CLD) Gene Expression Assay for xenobiotic metabolism (CYP1A2) at 24 hours (AID 2283683)
Procedure, shortened: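 Primary human hepatocytes from two donor preparations dosed daily with multiple concentrations of chemical, 0.2% DMSO vehicle. CYP1A2 mRNA at 24 h quantified by qNPA chemiluminescence; gain of signal analyzed relative to DMSO. Cytotoxicity flagged by phase-contrast morphology.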

[7] = read-out: ABC Transporter (ABCB1), ABCB1 (gene 5243); experiment: CLD_ABCB1_24hr: CellzDirect (CLD) Gene Expression Assay for ABC Transporter (ABCB1) at 24 hours (AID 2283684);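 on AC50: potency for increase in ABCB1 mRNA relative to DMSO vehicle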
Procedure, shortened: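 Primary human hepatocytes, two donor preparations, dosed daily with fresh solutions; vehicle 0.2% DMSO; harvested at 24 h. ABCB1 mRNA measured by quantitative nuclease protection assay (chemiluminescence); morphology-based cytotoxicity annotated.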

[8] = read-out: Glyceraldehyde-3-phosphate dehydrogenase (Homo sapiens) (UniProt P04406); experiment: CLD_GAPDH_24hr: CellzDirect (CLD) Gene Expression Assay for Baseline Control (Glyceraldehyde 3-phosphate dehydrogenase) at 24 hours (AID 2283692)
Procedure, shortened: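 Primary human hepatocytes (two donor preparations) dosed daily for two days, 0.2% DMSO vehicle; GAPDH mRNA measured at 24 h by qNPA chemiluminescence as a background control, gain-of-signal fitted against DMSO.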

[9] = read-out: sulfotransferase (SULT2A), SULT2A1 (gene 6822); experiment: CLD_SULT2A_24hr: CellzDirect (CLD) Gene Expression Assay for sulfotransferase (SULT2A) at 24 hours (AID 2283694)
Procedure, shortened: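 Primary human hepatocytes from two donor preparations were dosed daily with fresh solutions, vehicle 0.2% DMSO. At 24 h, lysates went to quantitative nuclease protection (qNPA) with S1 digestion and chemiluminescent readout. Cytotoxicity was annotated from phase-contrast morphology.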

[10] = read-out: glucuronosyltransferase (UGT1A1), UGT1A1 (gene 54658); experiment: CLD_UGT1A1_24hr: CellzDirect (CLD) Gene Expression Assay for glucuronosyltransferase (UGT1A1) at 24 hours (AID 2283696)
Procedure, shortened: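 Primary human hepatocytes from two donor preparations were dosed (0.2% DMSO vehicle) and harvested at 24 h; UGT1A1 mRNA induction was quantified by chemiluminescent qNPA, fitted as gain relative to DMSO.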

[11] = read-out: Cytochrome P450 2B6 (Homo sapiens) (UniProt P20813); experiment: CLD_CYP2B6_6hr: CellzDirect (CLD) Gene Expression Assay for xenobiotic metabolism (CYP2B6) at 6 hours (AID 2283677);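 further: actives raise CYP2B6 transcript above DMSO baseline so AC50 marks an inducer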
Procedure, shortened: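 Primary human hepatocytes dosed with chemicals at multiple concentrations, vehicle 0.2% DMSO; CYP2B6 mRNA induction measured 6 h after dosing by quantitative nuclease protection assay with chemiluminescence, gain of signal fitted relative to DMSO.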

[12] = read-out: Cytochrome P450 2B6 (Homo sapiens) (UniProt P20813); experiment: CLD_CYP2B6_24hr: CellzDirect (CLD) Gene Expression Assay for xenobiotic metabolism (CYP2B6) at 24 hours (AID 2283686)
Procedure, shortened: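 Primary human hepatocytes dosed daily for two days with fresh solutions, harvested at 24 hours; mRNA induction quantified by qNPA chemiluminescence, gain of signal vs 0.2% DMSO vehicle. Cytotoxicity annotated from phase-contrast morphology.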

[13] = read-out: Cytochrome P450 3A4 (Homo sapiens) (UniProt P08684); experiment: CLD_CYP3A4_24hr: CellzDirect (CLD) Gene Expression Assay for xenobiotic metabolism (CYP3A4) at 24 hours (AID 2283689)
Procedure, shortened: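 Primary human hepatocytes from two donors dosed daily with fresh compound for two days, 0.2% DMSO vehicle. CYP3A4 mRNA at 24 hr by qNPA chemiluminescence; gain-of-signal fit versus DMSO, cytotoxicity flagged by morphology.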

[14] = read-out: Cytochrome P450 3A4 (Homo sapiens) (UniProt P08684); experiment: CLD_CYP3A4_6hr: CellzDirect (CLD) Gene Expression Assay for xenobiotic metabolism (CYP3A4) at 6 hours (AID 2283680)
Procedure, shortened: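 Primary human hepatocytes (two donor preparations) dosed; CYP3A4 mRNA harvested at 6 h and quantified by qNPA chemiluminescence. Gain of signal fitted against 0.2% DMSO vehicle; cytotoxicity flagged by phase-contrast morphology.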

[15] = read-out: Broad substrate specificity ATP-binding cassette transporter ABCG2 (Homo sapiens) (UniProt Q9UNQ0); experiment: CLD_ABCG2_24hr: CellzDirect (CLD) Gene Expression Assay for ABC Transporter (ABCG2) at 24 hours (AID 2283685);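 on AC50: AC50 is for induction meaning signal gain over DMSO vehicle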
Procedure, shortened: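 Primary human hepatocytes were dosed daily with ToxCast chemicals at multiple concentrations (vehicle 0.2% DMSO). ABCG2 mRNA was measured at 24 h by qNPA chemiluminescence; induction was scored as gain of signal versus DMSO.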

[16] = read-out: alkyl and aryl transferase (GSTA2), GSTA2 (gene 2939); experiment: CLD_GSTA2_24hr: CellzDirect (CLD) Gene Expression Assay for alkyl and aryl transferase (GSTA2) at 24 hours (AID 2283693)
Procedure, shortened: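 Primary human hepatocytes (two donor preparations) dosed daily for two days with chemicals at multiple concentrations (vehicle 0.2% DMSO); GSTA2 mRNA at 24 h measured by qNPA chemiluminescence, gain-of-signal versus DMSO.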

[17] = read-out: Cytochrome P450 2C9 (Homo sapiens) (UniProt P11712); experiment: CLD_CYP2C9_24hr: CellzDirect (CLD) Gene Expression Assay for xenobiotic metabolism (CYP2C9) at 24 hours (AID 2283688)
Procedure, shortened: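 Primary human hepatocytes from two donor preparations, dosed daily for two days at multiple concentrations; vehicle 0.2% DMSO. CYP2C9 mRNA induction at 24 h measured by qNPA chemiluminescence relative to DMSO; cytotoxicity annotated from morphology.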

[18] = read-out: Cytochrome P450 2C19 (Homo sapiens) (UniProt P33261); experiment: CLD_CYP2C19_24hr: CellzDirect (CLD) Gene Expression Assay for xenobiotic metabolism (CYP2C19) at 24 hours (AID 2283687);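 further: activity means mRNA induction above DMSO vehicle baseline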
Procedure, shortened: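 Primary human hepatocytes (two donor preparations) dosed daily with fresh test chemical in 0.2% DMSO vehicle; CYP2C19 mRNA induction measured at 24 h by quantitative nuclease protection assay with chemiluminescence, fitted for gain of signal versus DMSO.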

[19] = read-out: ABC Transporter (ABCB1), ABCB1 (gene 5243); experiment: CLD_ABCB1_48hr: CellzDirect (CLD) Gene Expression Assay for ABC Transporter (ABCB1) at 48 hours (AID 2283695)
Procedure, shortened: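 Primary human hepatocytes from two donor preparations dosed daily on two consecutive days with 0.2% DMSO vehicle. Harvest at 48 h. ABCB1 mRNA quantified by qNPA with chemiluminescence and fitted for gain of signal versus DMSO.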

Measured: AC50

Chain of Glyceraldehyde-3-phosphate dehydrogenase (Homo sapiens) (P04406 whole entry, looked up): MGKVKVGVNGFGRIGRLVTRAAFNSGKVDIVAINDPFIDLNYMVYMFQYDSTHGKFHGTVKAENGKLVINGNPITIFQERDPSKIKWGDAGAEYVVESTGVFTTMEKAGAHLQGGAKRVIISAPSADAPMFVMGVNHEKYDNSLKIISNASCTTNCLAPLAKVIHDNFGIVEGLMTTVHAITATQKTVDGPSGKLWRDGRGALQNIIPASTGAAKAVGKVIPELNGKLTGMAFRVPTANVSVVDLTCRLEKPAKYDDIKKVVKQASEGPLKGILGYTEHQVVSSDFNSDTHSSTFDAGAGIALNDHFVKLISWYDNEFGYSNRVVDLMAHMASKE
Chain of Cytochrome P450 3A4 (Homo sapiens) (P08684 whole entry, looked up): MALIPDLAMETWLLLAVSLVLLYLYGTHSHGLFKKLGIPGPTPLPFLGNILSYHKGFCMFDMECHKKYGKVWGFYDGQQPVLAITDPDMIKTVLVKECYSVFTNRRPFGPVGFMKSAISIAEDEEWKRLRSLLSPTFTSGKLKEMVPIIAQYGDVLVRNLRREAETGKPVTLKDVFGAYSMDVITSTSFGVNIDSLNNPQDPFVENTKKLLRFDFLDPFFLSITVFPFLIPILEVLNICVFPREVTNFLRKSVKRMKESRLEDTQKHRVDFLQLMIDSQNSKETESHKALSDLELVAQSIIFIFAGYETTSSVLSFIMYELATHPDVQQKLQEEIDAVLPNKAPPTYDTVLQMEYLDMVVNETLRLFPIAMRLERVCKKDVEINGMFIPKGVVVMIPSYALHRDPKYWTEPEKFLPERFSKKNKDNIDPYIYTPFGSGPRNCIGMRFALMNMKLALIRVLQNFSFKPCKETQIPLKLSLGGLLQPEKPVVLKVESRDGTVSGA
Chain of Cytochrome P450 2C19 (Homo sapiens) (P33261 whole entry, looked up): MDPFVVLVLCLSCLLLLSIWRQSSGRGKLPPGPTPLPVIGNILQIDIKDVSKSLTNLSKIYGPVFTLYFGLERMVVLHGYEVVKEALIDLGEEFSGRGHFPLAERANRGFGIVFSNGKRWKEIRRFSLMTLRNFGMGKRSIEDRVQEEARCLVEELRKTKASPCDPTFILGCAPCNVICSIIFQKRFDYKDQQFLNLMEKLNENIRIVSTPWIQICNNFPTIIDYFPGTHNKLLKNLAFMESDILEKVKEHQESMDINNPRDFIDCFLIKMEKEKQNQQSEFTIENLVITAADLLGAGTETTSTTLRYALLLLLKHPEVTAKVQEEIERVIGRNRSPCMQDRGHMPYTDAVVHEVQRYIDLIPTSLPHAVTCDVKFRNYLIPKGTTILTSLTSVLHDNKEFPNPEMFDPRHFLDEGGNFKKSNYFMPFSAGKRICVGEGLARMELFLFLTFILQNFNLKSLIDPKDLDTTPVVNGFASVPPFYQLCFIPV
Chain of Broad substrate specificity ATP-binding cassette transporter ABCG2 (Homo sapiens) (Q9UNQ0 whole entry, looked up): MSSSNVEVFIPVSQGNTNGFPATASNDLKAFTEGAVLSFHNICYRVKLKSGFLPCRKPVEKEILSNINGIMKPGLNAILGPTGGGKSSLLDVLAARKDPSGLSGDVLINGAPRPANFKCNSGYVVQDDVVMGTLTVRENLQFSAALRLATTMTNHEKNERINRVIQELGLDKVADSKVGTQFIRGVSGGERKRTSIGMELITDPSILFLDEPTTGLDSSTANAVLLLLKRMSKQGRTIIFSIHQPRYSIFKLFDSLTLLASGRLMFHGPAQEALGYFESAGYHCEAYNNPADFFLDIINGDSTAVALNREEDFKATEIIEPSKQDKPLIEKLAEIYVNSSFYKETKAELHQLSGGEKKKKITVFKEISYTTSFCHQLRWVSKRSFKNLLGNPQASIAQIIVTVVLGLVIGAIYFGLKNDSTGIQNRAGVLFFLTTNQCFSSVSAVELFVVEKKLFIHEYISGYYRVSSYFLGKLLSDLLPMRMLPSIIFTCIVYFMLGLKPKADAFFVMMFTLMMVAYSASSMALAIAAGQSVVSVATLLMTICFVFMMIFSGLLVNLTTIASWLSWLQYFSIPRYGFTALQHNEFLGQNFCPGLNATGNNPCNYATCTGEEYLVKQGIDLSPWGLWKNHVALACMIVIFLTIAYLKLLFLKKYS

CC(Oc1cccc(Cl)c1)C(=O)O (stereo unspecified)
inactive: [1] | [2] | [3] | [4] | [5] | [6] | [7] | [8] | [9] | [10]

CC(C1CC1)C(O)(Cn1cncn1)c1ccc(Cl)cc1 (stereo unspecified)
active: [11] 1.28 µM | [3] 57.6 µM | [6] 4.89 µM | [12] 4.02 µM | [13] 3.78 µM
inactive: [1] | [2] | [4] | [9] | [10]

CCCOCC(=Nc1ccc(Cl)cc1C(F)(F)F)n1ccnc1
active: [11] 1.15 µM | [3] 2.07 µM | [6] 1.89 µM | [7] 32 µM | [15] 20 µM
inactive: [1] | [14] | [4] | [5] | [8] | [10]

CCOP(=S)(OCC)Oc1cc(C)nc(C(C)C)n1
active: [3] 62.7 µM | [6] 7.6 µM | [12] 0.747 µM | [10] 1.92 µM
inactive: [1] | [14] | [4] | [5] | [7] | [16] | [9]

CCOP(=O)(SC(C)CC)N1CCSC1=O (stereo unspecified)
inactive: [1] | [2] | [3] | [4] | [6] | [7] | [15] | [17] | [9] | [10]
active: [11] 3.89 µM | [14] 8.82 µM

CN1COCN(Cc2cnc(Cl)s2)C1=N[N+](=O)[O-]
inactive: [1] | [2] | [3] | [5] | [6] | [12] | [17] | [9] | [10]

CCCCOC(=O)c1ccccc1C(=O)O
inactive: [1] | [11] | [2] | [3] | [14] | [4] | [6] | [15] | [8]

COP(=O)(OC)OC(Br)C(Cl)(Cl)Br (stereo unspecified)
active: [3] 16.7 µM
inactive: [1] | [11] | [2] | [4] | [5] | [6] | [18] | [16] | [10]

COc1cc(OC)nc(Sc2cccc(Cl)c2C(=O)O)n1
inactive: [1] | [11] | [2] | [3] | [4] | [5] | [15] | [17] | [8] | [9] | [19] | [10]
active: [13] 20 µM

CCOP(=O)(OCC)Oc1cc(C)nc(C(C)C)n1
active: [11] 20 µM | [3] 38.2 µM | [6] 30.7 µM
inactive: [1] | [2] | [14] | [4] | [5] | [15] | [17] | [8] | [9] | [10]

CON=C(C(=O)OC)c1ccccc1CON=C(C)c1cccc(C(F)(F)F)c1
active: [11] 10.2 µM | [3] 0.208 µM | [13] 15.6 µM
inactive: [1] | [2] | [14] | [6] | [7] | [15] | [17] | [16] | [9] | [10]

CC1=NNC(=O)N(/N=C/c2cccnc2)C1
inactive: [1] | [11] | [2] | [4] | [5] | [12] | [8] | [9]
active: [3] 46.4 µM | [6] 5.59 µM

CNC(=O)ON=C(C)SC
active: [3] 73.3 µM
inactive: [1] | [2] | [4] | [5] | [6] | [15] | [18] | [8] | [19] | [10]

C[N+]1(C)CCCCC1
inactive: [1] | [2] | [3] | [14] | [15] | [17] | [16] | [19] | [10]
active: [13] 1.89 µM

CN(C)NC(=O)CCC(=O)O
inactive: [1] | [3] | [14] | [4] | [5] | [6] | [7] | [15] | [13] | [8] | [10]

CCOC(=O)CC(SP(=O)(OC)OC)C(=O)OCC (stereo unspecified)
active: [6] 2.38 µM
inactive: [1] | [2] | [3] | [7] | [15] | [17] | [10]

— PubChem BioAssay (EPA / NIEHS)
